Data from the supplement of paper PMC11732987, “Enantioselective OTUD7B fragment discovery through chemoproteomics screening and high-throughput optimisation” (Communications Chemistry, 2025).

Columns and labels:
Test in all cases: log2 ratio of Biotin-Ahx-Ub-VS probe labelling (fragment/DMSO); higher = less target engagement (more negative = stronger competition), active = hit call of the paper (q ≤ 0.05, log2 ratio ≤ -1)
Settings in all cases: compound concentration: 200 uM; treatment time: 3 h
USP19 = biological target: T1, USP19 (UniProt O94966)
T1 sequence (whole entry): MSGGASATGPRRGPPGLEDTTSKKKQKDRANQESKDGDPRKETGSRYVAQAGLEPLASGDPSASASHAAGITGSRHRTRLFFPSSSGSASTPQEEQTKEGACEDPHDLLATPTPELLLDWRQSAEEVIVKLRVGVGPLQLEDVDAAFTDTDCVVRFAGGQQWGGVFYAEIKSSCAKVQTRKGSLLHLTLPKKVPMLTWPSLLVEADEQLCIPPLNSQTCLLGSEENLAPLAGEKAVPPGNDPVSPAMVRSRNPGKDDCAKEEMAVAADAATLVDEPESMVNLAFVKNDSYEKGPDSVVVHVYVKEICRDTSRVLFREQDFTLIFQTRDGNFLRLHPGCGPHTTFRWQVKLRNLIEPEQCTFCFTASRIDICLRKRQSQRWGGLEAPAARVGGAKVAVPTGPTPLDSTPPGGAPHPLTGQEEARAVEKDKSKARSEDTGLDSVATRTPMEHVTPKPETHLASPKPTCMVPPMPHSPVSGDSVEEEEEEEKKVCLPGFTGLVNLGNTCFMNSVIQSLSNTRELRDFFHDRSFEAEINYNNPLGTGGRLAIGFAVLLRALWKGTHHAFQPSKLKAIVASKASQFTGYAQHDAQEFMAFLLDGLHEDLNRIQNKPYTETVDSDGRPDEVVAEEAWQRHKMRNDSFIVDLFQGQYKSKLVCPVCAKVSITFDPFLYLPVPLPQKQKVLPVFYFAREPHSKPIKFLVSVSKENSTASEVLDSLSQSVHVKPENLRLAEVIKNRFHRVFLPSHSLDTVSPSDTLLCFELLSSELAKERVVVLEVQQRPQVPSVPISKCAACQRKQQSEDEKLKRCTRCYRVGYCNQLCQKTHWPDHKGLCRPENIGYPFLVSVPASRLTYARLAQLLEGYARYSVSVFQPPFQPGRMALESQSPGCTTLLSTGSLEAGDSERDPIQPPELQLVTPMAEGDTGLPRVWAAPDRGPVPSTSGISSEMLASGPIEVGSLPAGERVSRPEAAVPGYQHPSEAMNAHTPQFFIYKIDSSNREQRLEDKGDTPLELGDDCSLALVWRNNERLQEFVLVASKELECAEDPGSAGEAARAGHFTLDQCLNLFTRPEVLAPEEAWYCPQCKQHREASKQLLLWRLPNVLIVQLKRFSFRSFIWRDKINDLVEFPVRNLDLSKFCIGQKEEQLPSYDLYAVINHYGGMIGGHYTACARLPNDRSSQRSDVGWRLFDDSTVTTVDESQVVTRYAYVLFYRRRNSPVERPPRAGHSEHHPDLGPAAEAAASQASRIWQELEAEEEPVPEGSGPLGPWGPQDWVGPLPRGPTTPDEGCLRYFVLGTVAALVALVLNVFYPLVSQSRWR
Procedure, shortened: (§1)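 Global-median-normalised Spectronaut label-free quantities were compared by unpaired t-test, and values are average log2 ratios of fragment over vehicle. Only proteins with ≥2 unique peptides were used. HEK293T lysate (495 µg per sample) was treated in triplicate with fragment at 200 µM or vehicle for 3 h and then with Biotin-Ahx-Ub-VS at 0.5 µM final for 1 h. Labelled DUBs were then NeutrAvidin-enriched, digested with LysC and trypsin, and run by diaPASEF LC-MS/MS.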

USP24 = USP24 (UniProt Q9UPU5)
Procedure, shortened: as §1

USP25 = biological target: T2, USP25 (UniProt Q9UHP3)
T2 sequence (whole entry): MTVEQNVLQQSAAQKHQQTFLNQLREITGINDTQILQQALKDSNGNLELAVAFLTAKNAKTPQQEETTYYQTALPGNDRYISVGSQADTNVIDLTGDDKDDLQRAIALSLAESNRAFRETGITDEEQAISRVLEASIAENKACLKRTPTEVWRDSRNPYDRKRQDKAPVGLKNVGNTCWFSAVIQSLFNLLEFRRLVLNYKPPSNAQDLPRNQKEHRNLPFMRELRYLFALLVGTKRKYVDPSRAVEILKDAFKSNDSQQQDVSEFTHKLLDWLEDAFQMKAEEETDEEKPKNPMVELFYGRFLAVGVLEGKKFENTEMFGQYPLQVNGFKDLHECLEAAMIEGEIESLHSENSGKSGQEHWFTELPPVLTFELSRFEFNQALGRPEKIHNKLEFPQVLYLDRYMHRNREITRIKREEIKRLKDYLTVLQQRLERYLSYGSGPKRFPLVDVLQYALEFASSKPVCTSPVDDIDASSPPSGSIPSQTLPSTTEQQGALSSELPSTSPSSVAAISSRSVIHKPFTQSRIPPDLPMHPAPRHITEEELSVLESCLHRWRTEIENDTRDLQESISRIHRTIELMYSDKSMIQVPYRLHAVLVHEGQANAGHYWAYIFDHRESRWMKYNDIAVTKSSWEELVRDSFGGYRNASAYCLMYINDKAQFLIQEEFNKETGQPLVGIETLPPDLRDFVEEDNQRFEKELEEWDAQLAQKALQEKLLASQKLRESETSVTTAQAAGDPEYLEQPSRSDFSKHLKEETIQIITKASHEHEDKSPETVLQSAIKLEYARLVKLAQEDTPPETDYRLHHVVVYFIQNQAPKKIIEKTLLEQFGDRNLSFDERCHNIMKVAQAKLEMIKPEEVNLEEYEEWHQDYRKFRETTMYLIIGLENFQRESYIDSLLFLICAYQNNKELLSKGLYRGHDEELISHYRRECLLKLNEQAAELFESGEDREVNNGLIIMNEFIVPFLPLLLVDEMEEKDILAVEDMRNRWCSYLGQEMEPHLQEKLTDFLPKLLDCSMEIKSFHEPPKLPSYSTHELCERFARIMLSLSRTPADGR
Procedure, shortened: as §1

USP28 = biological target: T3, USP28 (UniProt Q96RU2)
T3 sequence (whole entry): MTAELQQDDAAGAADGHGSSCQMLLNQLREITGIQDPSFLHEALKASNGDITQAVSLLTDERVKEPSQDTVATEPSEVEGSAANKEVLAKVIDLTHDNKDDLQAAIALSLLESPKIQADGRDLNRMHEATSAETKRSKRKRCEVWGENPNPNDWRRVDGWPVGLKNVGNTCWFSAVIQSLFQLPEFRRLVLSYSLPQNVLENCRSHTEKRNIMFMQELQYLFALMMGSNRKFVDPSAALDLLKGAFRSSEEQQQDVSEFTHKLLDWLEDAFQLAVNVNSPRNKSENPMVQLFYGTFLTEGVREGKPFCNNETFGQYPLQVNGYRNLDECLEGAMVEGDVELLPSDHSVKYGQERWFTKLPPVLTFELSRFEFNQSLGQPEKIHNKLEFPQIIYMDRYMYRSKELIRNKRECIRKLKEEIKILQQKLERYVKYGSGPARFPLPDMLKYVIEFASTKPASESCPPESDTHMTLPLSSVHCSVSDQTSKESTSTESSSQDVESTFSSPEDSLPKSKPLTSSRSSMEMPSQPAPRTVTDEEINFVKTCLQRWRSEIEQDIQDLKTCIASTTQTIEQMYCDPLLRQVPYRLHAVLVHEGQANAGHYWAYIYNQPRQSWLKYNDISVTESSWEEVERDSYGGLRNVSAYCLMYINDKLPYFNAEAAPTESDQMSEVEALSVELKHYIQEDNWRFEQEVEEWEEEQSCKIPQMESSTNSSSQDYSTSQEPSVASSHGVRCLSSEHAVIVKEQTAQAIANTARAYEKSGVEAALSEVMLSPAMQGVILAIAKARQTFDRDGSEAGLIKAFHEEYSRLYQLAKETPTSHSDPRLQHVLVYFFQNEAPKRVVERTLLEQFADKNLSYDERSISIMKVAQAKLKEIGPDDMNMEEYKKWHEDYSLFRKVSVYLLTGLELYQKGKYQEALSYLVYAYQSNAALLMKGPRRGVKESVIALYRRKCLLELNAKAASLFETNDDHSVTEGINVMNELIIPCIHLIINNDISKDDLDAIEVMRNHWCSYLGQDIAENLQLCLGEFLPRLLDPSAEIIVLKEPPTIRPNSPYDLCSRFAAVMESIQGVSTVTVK
Procedure, shortened: as §1

Measured: log2 ratio of Biotin-Ahx-Ub-VS probe labelling

Sequence of USP24 (Q9UPU5 whole entry): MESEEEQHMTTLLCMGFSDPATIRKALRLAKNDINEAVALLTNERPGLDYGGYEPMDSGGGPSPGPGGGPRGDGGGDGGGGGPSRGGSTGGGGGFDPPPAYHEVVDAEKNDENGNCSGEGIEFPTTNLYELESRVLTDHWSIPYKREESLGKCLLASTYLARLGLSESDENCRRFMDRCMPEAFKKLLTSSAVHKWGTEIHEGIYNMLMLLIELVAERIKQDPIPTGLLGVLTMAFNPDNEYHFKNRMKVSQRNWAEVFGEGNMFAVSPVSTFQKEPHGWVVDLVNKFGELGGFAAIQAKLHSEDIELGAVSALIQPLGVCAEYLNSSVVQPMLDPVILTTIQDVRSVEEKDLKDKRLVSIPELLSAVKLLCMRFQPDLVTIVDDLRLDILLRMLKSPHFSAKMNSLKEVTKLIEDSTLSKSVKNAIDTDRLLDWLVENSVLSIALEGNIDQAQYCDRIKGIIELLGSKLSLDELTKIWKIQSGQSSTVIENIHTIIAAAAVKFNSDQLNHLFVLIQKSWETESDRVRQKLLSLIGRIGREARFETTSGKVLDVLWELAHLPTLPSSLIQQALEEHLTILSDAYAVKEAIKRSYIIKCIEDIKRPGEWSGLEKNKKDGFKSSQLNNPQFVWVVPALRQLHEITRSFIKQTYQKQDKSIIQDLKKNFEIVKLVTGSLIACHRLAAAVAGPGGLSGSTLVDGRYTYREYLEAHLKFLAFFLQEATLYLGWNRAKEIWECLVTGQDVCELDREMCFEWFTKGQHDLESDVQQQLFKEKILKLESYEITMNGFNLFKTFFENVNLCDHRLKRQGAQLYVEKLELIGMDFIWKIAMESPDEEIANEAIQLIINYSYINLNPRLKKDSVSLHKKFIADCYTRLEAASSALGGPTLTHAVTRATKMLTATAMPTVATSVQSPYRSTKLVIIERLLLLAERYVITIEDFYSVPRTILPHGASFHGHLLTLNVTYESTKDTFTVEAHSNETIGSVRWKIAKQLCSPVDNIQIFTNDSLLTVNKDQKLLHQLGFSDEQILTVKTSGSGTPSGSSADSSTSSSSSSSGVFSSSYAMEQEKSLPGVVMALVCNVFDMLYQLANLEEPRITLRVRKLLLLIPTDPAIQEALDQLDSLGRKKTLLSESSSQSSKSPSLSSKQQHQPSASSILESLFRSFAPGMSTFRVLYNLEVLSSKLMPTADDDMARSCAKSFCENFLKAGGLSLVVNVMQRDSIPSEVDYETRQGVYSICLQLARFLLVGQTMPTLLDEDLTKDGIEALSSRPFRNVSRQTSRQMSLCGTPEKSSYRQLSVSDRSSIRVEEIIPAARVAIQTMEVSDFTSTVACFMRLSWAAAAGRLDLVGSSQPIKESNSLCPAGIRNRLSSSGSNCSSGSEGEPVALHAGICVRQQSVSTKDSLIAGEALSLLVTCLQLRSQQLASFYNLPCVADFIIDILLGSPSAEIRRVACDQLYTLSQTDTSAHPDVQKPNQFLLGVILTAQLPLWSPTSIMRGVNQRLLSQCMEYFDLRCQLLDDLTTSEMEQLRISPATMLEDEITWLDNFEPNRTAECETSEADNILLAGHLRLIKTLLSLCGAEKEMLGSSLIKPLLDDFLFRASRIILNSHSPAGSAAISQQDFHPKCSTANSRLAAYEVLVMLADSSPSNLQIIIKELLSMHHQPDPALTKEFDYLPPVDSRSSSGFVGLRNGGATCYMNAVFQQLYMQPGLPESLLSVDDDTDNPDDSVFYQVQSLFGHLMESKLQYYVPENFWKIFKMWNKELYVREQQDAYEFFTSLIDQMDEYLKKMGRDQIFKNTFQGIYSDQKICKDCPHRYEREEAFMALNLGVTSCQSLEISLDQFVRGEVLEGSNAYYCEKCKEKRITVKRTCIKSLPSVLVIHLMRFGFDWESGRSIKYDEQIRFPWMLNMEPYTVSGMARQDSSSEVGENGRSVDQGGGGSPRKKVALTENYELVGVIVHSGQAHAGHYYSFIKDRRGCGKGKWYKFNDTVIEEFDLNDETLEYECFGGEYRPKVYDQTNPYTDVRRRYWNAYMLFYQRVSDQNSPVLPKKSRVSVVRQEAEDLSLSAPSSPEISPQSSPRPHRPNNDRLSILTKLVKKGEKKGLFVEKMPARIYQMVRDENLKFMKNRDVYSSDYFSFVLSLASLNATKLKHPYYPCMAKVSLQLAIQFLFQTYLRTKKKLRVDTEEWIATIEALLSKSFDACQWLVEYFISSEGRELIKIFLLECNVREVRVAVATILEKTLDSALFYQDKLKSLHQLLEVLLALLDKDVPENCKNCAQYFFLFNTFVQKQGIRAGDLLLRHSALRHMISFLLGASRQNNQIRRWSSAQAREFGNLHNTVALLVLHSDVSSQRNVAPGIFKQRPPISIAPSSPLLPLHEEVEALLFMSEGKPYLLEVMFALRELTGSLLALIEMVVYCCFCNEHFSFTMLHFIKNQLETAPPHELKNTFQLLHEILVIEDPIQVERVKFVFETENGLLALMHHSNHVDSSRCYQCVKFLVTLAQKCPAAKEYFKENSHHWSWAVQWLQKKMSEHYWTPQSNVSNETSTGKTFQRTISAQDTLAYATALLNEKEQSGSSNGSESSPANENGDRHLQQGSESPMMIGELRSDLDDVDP

Cl.Cn1nc2c(c1CNC(=O)CCl)CCCC2
inactive: USP19 0.00104 | USP24 -0.0442 | USP25 -0.147 | USP28 -0.325
